# Values joined by “and” are separate entries in the source; they are usually repeats but may differ in a detail not shown here. Equal entries are not always repeated. Records with an inconclusive call do not appear. A call without a number means that no potency is given here. Active and inactive are the calls of the source. Unless noted, the call rests on the fitted dose curve; in most records, active means well fitted curve in the direction sought with a large enough effect in the repeat runs; inconclusive means weak or mixed curves; inactive means no such curve, though single readings can be large; an effect the other way counts as inactive or inconclusive. Starred links: 1 amine or outer side, 2 acyl side, 3 side chain; linkers in the order of their positions; H or OH if unused. Positions of bridges follow the written chain, without caps; N, C: chain ends. Non-standard residues stand in square brackets, D forms with d. Residues, ends and D or L forms follow the SMILES beside them. Chains are numbered I, II in the order given. Actinocin(9to1) = Cc1c2oc3c(C)ccc(C(=O)[*:1])c3nc-2c(C(=O)[*:2])c(N)c1=O; NMeV = CN[C@H](C(=O)O)C(C)C; Sar = CNCC(=O)O
# Tests used:
# [1] = qHTS assay to identify small molecule agonists of the RXR signaling pathway - cell viability counter screen (AID 1159529); further: nearly all actives have a fitted effect of over 50% in size; further: potency means the concentration at half of the fitted maximal effect
# Method in brief: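 Steps: seed RXR-alpha-UAS-bla HEK 293T cells in assay medium containing 2% charcoal-stripped FBS; incubate 5 hr; add compounds in DMSO; incubate 16 hr at 37 C; after the bla read, add CellTiter-Glo and read luminescence at 30 min.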
# [2] = qHTS assay to identify small molecule antagonists of the retinoid acid receptor (RAR) signaling pathway - cell viability counter screen (AID 1159551); further: nearly all actives have a fitted effect of over 35% in size
# Method in brief: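 Following overnight attachment, C3RL4 reporter cells received DMSO-dissolved compounds and then retinol (1 uM final). Six hours later at 37 C, ATP content was measured by CellTiter-Glo luminescence.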
# [3] = qHTS assay to identify small molecule antagonists of the retinoic acid receptor (RAR) signaling pathway (AID 1159552; further: nearly all actives have a fitted effect of over 50% in size; further: potency means the concentration at half of the fitted maximal effect)
# Method in brief: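 Retinol at 1 uM final stimulated RARE-luciferase expression in C3RL4 cells exposed to test compounds for 6 hr at 37 C. Reduced luminescence, read 30 min after detection reagent, indicated pathway antagonism.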
# [4] = qHTS assay to identify small molecule agonists of the retinoic acid receptor (RAR) signaling pathway (AID 1159553); further: potency means the concentration at half of the fitted maximal effect
# Method in brief: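 Cell line C3RL4, RARE luciferase reporter. Treatment: compounds in DMSO, 6 hr, 37 C, 5% CO2, after overnight plating. Detection: luminescence, 30 min RT after reagent.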
# [5] = qHTS assay to identify small molecule antagonists of the estrogen related receptor (ERR) signaling pathway - cell viability counter screen (AID 1224818);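 further: series mostly up to about 46 µM; viability measured after 17.5 h of compound exposure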
# Method in brief: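 Here, ERR cells are plated at 2,000 cells per well, allowed 6 h to attach, and treated with compounds in DMSO for 17.5 h at 37 C. CellTiter-Fluor is then added and fluorescence read after 30 min.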
# [6] = qHTS assay to identify small molecule antagonists of the estrogen related receptor signaling pathway with the pleiotropic PPARgamma coactivator (PGC) cell viability counter screen (AID 1224822; further: potency means the concentration at half of the fitted maximal effect;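 further: viability read after 17.5 h compound exposure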)
# Method in brief: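 qHTS format, DMSO compound stocks pin-transferred onto PGC/ERR cells 6 h after plating; 17.5 h exposure at 37 C, then CellTiter-Fluor fluorescence.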
# [7] = qHTS assay to identify small molecule antagonists of the estrogen related receptor (ERR) signaling pathway (AID 1224819; further: nearly all actives have a fitted effect of over 50% in size; further: potency means the concentration at half of the fitted maximal effect)
# Method in brief: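 LOPAC library screened for antagonism as reduced One-Glo luminescence in ERR reporter cells (2,000/well). Compounds were added after 6 h pre-incubation and left 18 h at 37C; reading followed a 30 min room-temperature reagent step.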
# [8] = qHTS assay to identify small molecule agonists of the estrogen related receptor (ERR) signaling pathway (AID 1224820)
# Method in brief: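 ERR reporter cells (NTP line) plated 2,000/well, incubated 6 h at 37 C/5% CO2, then pinned with compounds in DMSO and held 18 h at 37 C. One-Glo added; luminescence read after 30 min at room temperature.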
# [9] = qHTS assay to identify small molecule agonists of the estrogen related receptor signaling pathway with the pleiotropic PPARgamma coactivator (PGC) (AID 1224823)
# Method in brief: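 PGC/ERR reporter cells were seeded, rested 6 h at 37 C/5% CO2, then exposed to compounds in DMSO by pin transfer for 18 h at 37 C. Luciferase activity was read as luminescence after One-Glo reagent and 30 min at room temperature.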
# [10] = system: estrogen-related receptor alpha (ERRalpha) with PGC-1alpha coactivator, human; test: qHTS assay to identify small molecule antagonists of the estrogen related receptor signaling pathway with the pleiotropic PPARgamma coactivator (PGC) (AID 1224821; calls by dose curve; further: nearly all actives have a fitted effect of over 50% in size; further: potency means the concentration at half of the fitted maximal effect)
# Method in brief: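 Cells engineered for PGC/ERR signalling (line from NTP) were plated 6 h at 37 C/5% CO2, then exposed to DMSO-dissolved compound for 18 h at 37 C. Luciferase activity was read by One-Glo luminescence after 30 min at room temperature.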
Structure (SMILES),Potency [1],Potency [2],Potency [3],Potency [4],Potency [5],Potency [6],Potency [7],outcome [8],outcome [9],Potency [10]
c1ccc2c(c1)CCCC2C1=NCCN1 (stereo unspecified),inactive,inactive,inactive,inactive,inactive,inactive,–,–,–,–
COC(=O)[C@H]1[C@H]2C[C@@H]3c4[nH]c5cc(OC)ccc5c4CCN3C[C@H]2C[C@@H](OC(=O)c2cc(OC)c(OC)c(OC)c2)[C@@H]1OC,inactive,inactive,–,–,inactive,–,21.1 µM (active),inactive,inactive,–
CC(C)CCOCc1ccccc1,inactive,inactive,inactive,inactive,–,–,–,–,–,–
CC1COc2c(N3CCN(C)CC3)c(F)cc3c(=O)c(C(=O)O)cn1c23 (stereo unspecified),inactive,inactive,inactive,inactive,inactive,inactive,–,–,–,–
O=C(OCc1ccccc1)c1ccc(O)cc1,inactive,inactive,inactive,6.86 µM (active) and 11.9 µM (active),–,–,–,–,–,–
CC[C@@H](N)CO,inactive,–,inactive,inactive,–,–,–,–,–,–
"Cc1c2oc3c(C)ccc(C(=O)N[C@@H]4C(=O)N[C@H](C(C)C)C(=O)N5CCC[C@H]5C(=O)N(C)CC(=O)N(C)[C@@H](C(C)C)C(=O)O[C@@H]4C)c3nc-2c(C(=O)N[C@@H]2C(=O)N[C@H](C(C)C)C(=O)N3CCC[C@H]3C(=O)N(C)CC(=O)N(C)[C@@H](C(C)C)C(=O)O[C@@H]2C)c(N)c1=O (I: T[dV]P[Sar][NMeV] / II: T[dV]P[Sar][NMeV]; ester I:1-I:C, II:1-II:C; linker I:N-II:N via Actinocin(9to1))",inactive,–,16.8 nM (active) and 10.6 nM (active),–,–,–,–,–,–,–
CC(=O)N[C@@H](CS)C(=O)O,inactive,inactive,inactive,inactive,inactive,inactive,–,–,–,–
OCC(CO)N[C@H]1C[C@](O)(CO)[C@@H](O)[C@H](O)[C@H]1O,inactive,inactive,inactive,inactive,–,–,–,–,–,–
c1cnc2cc3c(cc2n1)C1CNCC3C1,inactive,inactive,inactive,inactive,inactive,inactive,inactive,inactive,inactive,inactive
CCC(C)(C)C(=O)O[C@H]1C[C@@H](C)C=C2C=C[C@H](C)[C@H](CC[C@@H]3C[C@@H](O)CC(=O)O3)[C@H]21,12 µM (active),inactive,–,inactive,–,–,–,–,–,–
CC(C)C(=O)c1c(C(C)C)nn2ccccc12,inactive,inactive,inactive,inactive,inactive,inactive,inactive,inactive,inactive,inactive
COc1nc(C)nc(Cl)c1NC1=NCCN1,inactive,inactive,inactive,inactive,inactive,inactive,–,–,–,–
O=C1NCC2(CCN(CCc3ccccc3)CC2)O1,inactive,inactive,inactive,inactive,inactive,inactive,–,–,–,–
Clc1ccc2c(c1)C(N1CCNCC1)=Nc1ccccc1O2,inactive,inactive,–,–,inactive,–,–,–,–,–
CC(=O)OCC1=C(C(=O)O)N2C(=O)[C@@H](NC(=O)Cc3cccs3)[C@H]2SC1,inactive,inactive,inactive,inactive,inactive,inactive,–,–,–,–
CCN(CC)c1ccc2c(C)cc(=O)oc2c1,inactive,inactive,inactive,inactive,–,–,–,–,–,–
O=C1CC2(CCCC2)CC(=O)N1CCCCN1CCN(c2ncccn2)CC1,inactive,inactive,inactive,inactive,inactive,inactive,inactive,inactive,inactive,inactive
CCN(CC)C(=S)SSC(=S)N(CC)CC,199 nM (active) and 213 nM (active),inactive,–,–,–,386 nM (active) and 220 nM (active),10.9 µM (active) and 16.2 µM (active),inactive,inactive,386 nM (active) and 1.39 µM (active)
CC(C(O)c1ccc(O)cc1)N1CCC(Cc2ccccc2)CC1 (stereo unspecified),inactive,inactive,inactive,inactive,inactive,–,–,inactive,inactive,–
NC(N)=Nc1nc(CSCC/C(N)=N/S(N)(=O)=O)cs1,inactive,inactive,inactive,inactive,inactive,inactive,inactive,inactive,inactive,inactive
C=CC(=O)OCCCCCCOC(=O)C=C,inactive,–,13.9 µM (active) and 21.7 µM (active),inactive,–,–,–,–,–,–
NCCO,inactive,inactive,inactive,inactive,inactive,inactive,–,–,–,–
[Cl][In]([Cl])[Cl],inactive,inactive,–,inactive,inactive,inactive,inactive,inactive,–,–
COc1ccc(CCN2CCC(Nc3nc4ccccc4n3Cc3ccc(F)cc3)CC2)cc1,8.9 µM (active) and 21.3 µM (active),–,2.11 µM (active),–,–,–,–,–,–,–

# From PubChem BioAssay (Tox21)
